A short description of assay [1]: antimalarial activity against Dd2 strain (AID 2302;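 active = growth inhibition above 50% at the single 2 µM test dose, taken to imply half-maximal potency below 2 µM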;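 also: 0% = DMSO untreated growth and 100% = chloroquine plus artemisinin killed control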). The following applies: P. falciparum Dd2 in RBCs, LDH growth readout, 72 h; at 2 µM; active compounds read high.
Assay [2] in a line: HepG2 cytotoxicity, primary screen, cytotoxicity control for P. falciparum antimalarial project, cell-based, ATP luminescence (AID 2303;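 active = inhibition above 50%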;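 also: 0% = DMSO wells and 100% = digitonin-killed cells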). The settings on record: HepG2 viability, 24-48 h, at 10 µM, active compounds read high.
Assay [3] has as its target L-lactate dehydrogenase (Plasmodium falciparum (isolate CDC / Honduras)) (UniProt Q27743). The assay can be described thus: PfLDH activity inhibition – cell lysate, 3D7 strain, counter-screen for P. falciparum growth inhibition project (AID 2304).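 Also: 0% = vehicle and 100% = reference inhibitor.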 The settings on record: P. falciparum 3D7 crude extract, LDH APAD/NBT absorbance; at 2 µM; active compounds read high. (In general: Counterscreens check selectivity or assay interference.)

Assay [4] in a line: inhibition of 3D7 malaria parasite growth – strain 3D7 (AID 2306).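 Also: 0% = DMSO wells and 100% = chloroquine plus artemisinin control wells.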 The settings on record: P. falciparum 3D7 erythrocytic growth, LDH absorbance, 72 h; at 2 µM; active compounds read high.
In assay [5] the target is Calcium-dependent protein kinase 1 (Plasmodium falciparum (isolate 3D7)) (UniProt P62344). The assay can be described thus: PfCDPK1 kinase inhibitors, biochemical, TCAMS library (AID 1159585; cut-off not given, nearly all actives have IC50 up to about 0.98 µM;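 also: inhibitors leave more ATP so luminescence rises with inhibition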). The settings on record: recombinant PfCDPK1, Kinase-Glo ATP depletion luminescence.
Chain of Calcium-dependent protein kinase 1 (Plasmodium falciparum (isolate 3D7)) (P62344 whole entry, looked up): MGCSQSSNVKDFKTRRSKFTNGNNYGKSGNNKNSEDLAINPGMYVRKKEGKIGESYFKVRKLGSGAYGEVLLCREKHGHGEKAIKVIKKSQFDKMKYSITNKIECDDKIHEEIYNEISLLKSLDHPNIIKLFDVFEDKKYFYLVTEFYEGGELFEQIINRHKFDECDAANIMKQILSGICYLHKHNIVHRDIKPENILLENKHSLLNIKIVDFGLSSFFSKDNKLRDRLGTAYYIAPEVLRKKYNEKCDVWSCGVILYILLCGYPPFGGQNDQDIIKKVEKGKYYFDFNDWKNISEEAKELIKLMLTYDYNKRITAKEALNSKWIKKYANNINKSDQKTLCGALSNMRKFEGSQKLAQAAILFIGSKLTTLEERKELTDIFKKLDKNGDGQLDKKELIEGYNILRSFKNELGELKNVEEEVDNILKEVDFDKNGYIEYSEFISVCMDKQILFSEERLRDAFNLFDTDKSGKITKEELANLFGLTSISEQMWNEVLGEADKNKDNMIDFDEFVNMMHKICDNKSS
Assay [6] addresses Plasmodium falciparum protein kinase 6 (PK6, PF3D7_1337100) (UniProt Q8IDW1). The assay can be described thus: PfPK6 kinase inhibitors, biochemical, TCAMS library (AID 1159586). The settings on record: recombinant PfPK6, Kinase-Glo ATP depletion luminescence. On the technique in general: Kinase-Glo reads ATP consumption through a luciferase reaction.
Assay [7] deals with Protein kinase 7 (PK7), Plasmodium falciparum 3D7 (PF3D7_0213400) (UniProt Q7YTF7). The assay can be described thus: inhibition of Plasmodium PK7 catalytic activity – biochemical, TCAMS antimalarial set, Kinase-Glo luminescence (AID 1159587). The following applies: recombinant PfPK7, Kinase-Glo ATP depletion luminescence.
Chain of Protein kinase 7 (PK7), Plasmodium falciparum 3D7 (PF3D7_0213400) (Q7YTF7 1-343): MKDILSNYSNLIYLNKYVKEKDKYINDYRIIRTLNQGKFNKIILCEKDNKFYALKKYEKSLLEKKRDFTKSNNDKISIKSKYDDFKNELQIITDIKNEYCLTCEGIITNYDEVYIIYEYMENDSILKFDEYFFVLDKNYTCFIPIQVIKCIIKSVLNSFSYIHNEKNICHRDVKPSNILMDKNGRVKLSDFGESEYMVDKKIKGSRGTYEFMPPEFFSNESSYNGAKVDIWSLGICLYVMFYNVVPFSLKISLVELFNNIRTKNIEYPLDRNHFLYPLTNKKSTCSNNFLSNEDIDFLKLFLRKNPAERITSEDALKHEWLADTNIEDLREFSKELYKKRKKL
The target of assay [8] is Calcium-dependent protein kinase 4 (Plasmodium falciparum (isolate 3D7)) (UniProt Q8IBS5). In words: PfCDPK4 kinase inhibitors, biochemical, TCAMS library (AID 1159588; cut-off not given, nearly all actives have IC50 up to about 0.91 µM). The following applies: recombinant PfCDPK4, Kinase-Glo ATP depletion luminescence.
Chain of Calcium-dependent protein kinase 4 (Plasmodium falciparum (isolate 3D7)) (Q8IBS5 whole entry, looked up): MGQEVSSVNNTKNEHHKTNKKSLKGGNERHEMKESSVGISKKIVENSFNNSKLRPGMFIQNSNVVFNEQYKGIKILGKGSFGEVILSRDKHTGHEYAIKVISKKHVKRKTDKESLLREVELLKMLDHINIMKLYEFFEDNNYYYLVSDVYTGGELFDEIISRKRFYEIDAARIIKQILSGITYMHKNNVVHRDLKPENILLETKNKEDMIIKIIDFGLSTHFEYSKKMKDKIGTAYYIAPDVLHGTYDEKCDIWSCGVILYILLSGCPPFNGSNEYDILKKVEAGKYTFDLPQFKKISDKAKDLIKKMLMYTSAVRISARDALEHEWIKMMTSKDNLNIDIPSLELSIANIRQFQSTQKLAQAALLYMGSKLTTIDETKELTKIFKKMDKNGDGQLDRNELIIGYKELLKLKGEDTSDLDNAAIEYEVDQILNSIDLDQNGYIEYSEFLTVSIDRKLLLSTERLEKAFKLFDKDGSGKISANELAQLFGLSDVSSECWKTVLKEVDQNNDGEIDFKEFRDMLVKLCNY

Values without a mark were called inactive. For some of these results: Entries with a potency or affinity are not part of this list. Activity calls are given as the source filed them. Unless noted, no rule for the calls is given here.

Chain of Plasmodium falciparum protein kinase 6 (PK6, PF3D7_1337100) (Q8IDW1 1-305): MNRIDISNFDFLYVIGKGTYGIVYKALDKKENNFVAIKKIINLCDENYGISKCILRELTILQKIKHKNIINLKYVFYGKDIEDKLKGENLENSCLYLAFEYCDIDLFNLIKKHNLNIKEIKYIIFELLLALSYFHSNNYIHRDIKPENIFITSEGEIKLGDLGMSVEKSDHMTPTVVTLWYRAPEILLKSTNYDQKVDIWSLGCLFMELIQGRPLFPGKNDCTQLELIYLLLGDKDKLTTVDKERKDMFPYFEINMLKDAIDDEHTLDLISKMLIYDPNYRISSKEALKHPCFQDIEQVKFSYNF
Chain of L-lactate dehydrogenase (Plasmodium falciparum (isolate CDC / Honduras)) (Q27743 whole entry, looked up): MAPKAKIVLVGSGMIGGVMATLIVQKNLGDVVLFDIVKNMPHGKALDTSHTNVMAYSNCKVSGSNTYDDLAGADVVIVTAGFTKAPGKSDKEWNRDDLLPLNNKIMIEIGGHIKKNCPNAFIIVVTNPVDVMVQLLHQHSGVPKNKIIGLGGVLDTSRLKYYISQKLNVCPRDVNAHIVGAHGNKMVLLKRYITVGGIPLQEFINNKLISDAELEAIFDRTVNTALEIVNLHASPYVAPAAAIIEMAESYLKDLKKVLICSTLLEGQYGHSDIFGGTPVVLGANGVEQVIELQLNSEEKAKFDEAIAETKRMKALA

As usually defined, the inhibition is the change of the read-out against control, counted positive when it falls. Regarding `CC1CN(Cc2ccccc2)CCN1c1ccc(NC(=O)c2ccc(F)cc2)cc1` (stereo not given), the growth inhibition in assay [1] is 89% (active); in assay [4] it was 87% (active). The figures for the inhibition in assay [2] and in assay [3] were -6% and -5%, respectively. The outcome in assay [5], in assay [6], in assay [7] and in assay [8] was inactive.
Regarding `COc1cc(NC(=O)N2CCc3cc(OC)c(OCCN4CCCCC4)cc32)cc(C(F)(F)F)c1`, the growth inhibition is 10% in assay [1] and 93% (active) in assay [4]. Further, the inhibition was 9% in assay [2] and -3% in assay [3]. Also, the result in assay [5], in assay [6], in assay [7] and in assay [8] was inactive.
As for `CC(C)c1ccc(C2CCN(CCCCNC(=O)c3ccc(NC(=O)c4ccc(C(F)(F)F)cc4)cc3)CC2)c(O)c1`, the growth inhibition in assay [1] was 100% (active); in assay [4] it was 99% (active). Further, the inhibition in assay [2] is 47%; in assay [3], 7%. In addition, the result in assay [5], in assay [6], in assay [7] and in assay [8] was inactive.
`CC(C)c1ccc(OCC(O)CN(C)C(C)C(O)c2ccccc2)c(Br)c1` (stereo not given): the growth inhibition is 97% (active) in assay [1] and 95% (active) in assay [4]. Also, the inhibition is 36% in assay [2] and -3% in assay [3]. Besides, the result in assay [5], in assay [6], in assay [7] and in assay [8] was inactive.
As for `O=C(N[C@@H](CC1CCCCC1)C(=O)NCCN1CCOCC1)c1ccc(O)c(-c2ccc(Cl)c(Cl)c2)c1`, the growth inhibition in assay [1] was 99% (active); in assay [4], 97% (active). In addition, the inhibition in assay [2] was -3%; in assay [3], 3%. Further, the result in assay [5], in assay [6], in assay [7] and in assay [8] was inactive.
For `Cc1cccc2[nH]c(-c3cccc(-c4cccc(NC(=O)C5CC(=O)Nc6ccccc65)c4)c3)nc12` (stereo not given), the growth inhibition is 25% in assay [1] and 85% (active) in assay [4]. Further, the inhibition in assay [2] was 13%; in assay [3], 0%. The outcome in assay [5], in assay [6], in assay [7] and in assay [8] was inactive.
Regarding `CCOc1ccc(C(=O)Nc2ccc(-c3nc4ccccc4[nH]3)cc2)cc1[N+](=O)[O-]`, the growth inhibition was 70% (active) in assay [1] and 100% (active) in assay [4]. Also, the inhibition is 22% in assay [2] and 4% in assay [3]. The result in assay [5], in assay [6], in assay [7] and in assay [8] was inactive.
With `O=C(Nc1ccc(Cl)cc1)c1cc(Cl)ccc1NC(=O)C1(c2ccc(Cl)cc2)CCCC1`, the results for the growth inhibition in assay [1] and in assay [4] were 29% and 85% (active), respectively. Also, the inhibition in assay [2] is 13%; in assay [3], -4%. In addition, the outcome in assay [5], in assay [6], in assay [7] and in assay [8] was inactive.
As to `O=C(NC1CCN(Cc2ccccc2)CC1)c1cc(C(=O)NC2CCN(Cc3ccccc3)CC2)cc(C(=O)NC2CCN(Cc3ccccc3)CC2)c1`, the growth inhibition in assay [1] and in assay [4] was 100% (active) in each case. In addition, the inhibition in assay [2] is 13%; in assay [3], 1%. For the same compound, the result in assay [5], in assay [6], in assay [7] and in assay [8] was inactive.
Consider `O=C(Nc1cccc(C(F)(F)F)c1)Nc1nc2ccc([N+](=O)[O-])cc2s1`, for which the growth inhibition in assay [1] was 76% (active); in assay [4], 102% (active). The inhibition was 81% (active) in assay [2] and 0% in assay [3]. Besides, the outcome in assay [5], in assay [6], in assay [7] and in assay [8] was inactive.
In the case of `CC[C@H](NC(=O)c1c(CCCN2CCN(c3ccccc3)CC2)c(-c2ccccc2)nc2cc(O)ccc12)c1ccccc1`, the growth inhibition in assay [1] is 97% (active); in assay [4] it was 96% (active). Further, the inhibition in assay [2] was 12%; in assay [3] it was 6%. Also, the outcome in assay [5], in assay [6], in assay [7] and in assay [8] was inactive.
Turning to `CNS(=O)(=O)CCNCc1ccc(-c2ccc3ncnc(Nc4ccc(OCc5ccccc5)cc4)c3c2)o1`, the values for the growth inhibition in assay [1] and in assay [4] were 26% and 101% (active), respectively. For the same compound, the inhibition was 19% in assay [2] and -3% in assay [3]. In addition, the result in assay [5], in assay [6], in assay [7] and in assay [8] was inactive.
As for `Cc1ccc(-c2nnc(Nc3ccc(C(=O)N4CCCCC4)cc3)c3ccccc23)cc1S(=O)(=O)NCC1CCCO1` (stereo not given), the growth inhibition in assay [1] and in assay [4] was 99% (active) each time. Moreover, the inhibition is -5% in assay [2] and -4% in assay [3]. Further, the outcome in assay [5], in assay [6], in assay [7] and in assay [8] was inactive.
Consider `CN(CCC(O)c1ccc(Cl)c(Cl)c1)C[C@H]1C[C@@H]1C(=O)c1ccccc1` (stereo not given in full), for which the growth inhibition in assay [1] was 96% (active); in assay [4], 98% (active). Further, the inhibition is 11% in assay [2] and -3% in assay [3]. In addition, the outcome in assay [5], in assay [6], in assay [7] and in assay [8] was inactive.
As for `Cc1cc(NCCc2ccccc2)nc(/N=C(\N)Nc2cccc(Cl)c2)n1`, the growth inhibition in assay [1] was 100% (active); in assay [4] it was 101% (active). Also, the inhibition is 24% in assay [2] and 4% in assay [3]. Moreover, the result in assay [5], in assay [6], in assay [7] and in assay [8] was inactive.
For `O=C(C=Cc1ccc([N+](=O)[O-])cc1)N1CCC(CCN2CCC(c3c[nH]c4ccccc34)CC2)CC1`, the growth inhibition in assay [1] is 48%; in assay [4], 100% (active). The inhibition in assay [2] was 60% (active); in assay [3] it was -2%. The outcome in assay [5], in assay [6], in assay [7] and in assay [8] was inactive.
`CS(=O)(=O)CCNCc1cccc(-c2cc3c(Nc4ccc(OCc5ccccc5)cc4)ncnc3cn2)c1`: the figures for the growth inhibition in assay [1] and in assay [4] were 26% and 101% (active), respectively. The inhibition was 3% in assay [2] and 2% in assay [3]. Besides, the outcome in assay [5], in assay [6], in assay [7] and in assay [8] was inactive.
Regarding `Nc1nc(N)c2c(ccc3c2ccn3Cc2ccc(F)cc2)n1`, the values for the growth inhibition in assay [1] and in assay [4] were 96% (active) and 97% (active), respectively. The values for the inhibition in assay [2] and in assay [3] were 66% (active) and 1%, respectively. The result in assay [5], in assay [6], in assay [7] and in assay [8] was inactive.
Turning to `c1cc(CNCCc2ccncc2)cc(-c2cccc(-c3nc4ccccc4[nH]3)c2)c1`, the values for the growth inhibition in assay [1] and in assay [4] were 88% (active) and 100% (active), respectively. The inhibition in assay [2] was 21%; in assay [3], 1%. Further, the result in assay [5], in assay [6], in assay [7] and in assay [8] was inactive.
As for `CNC(=O)COc1cc(C)c(C2CCN(CCCCNC(=O)c3ccc(-c4ccc(C(F)(F)F)cc4)cc3)CC2)cc1C`, the growth inhibition was 72% (active) in assay [1] and 100% (active) in assay [4]. Further, the inhibition in assay [2] was 38%; in assay [3] it was 4%. Moreover, the outcome in assay [5], in assay [6], in assay [7] and in assay [8] was inactive.
